LANA DNA inh = inhibitors of KSHV C-LANA binding to DNA, primary screen, biochemical, fluorescence polarization, FAM-LBS DNA, MBP-C-LANA, single point; Kaposi's sarcoma herpesvirus LANA C-terminal domain (residues 932-1162) DNA binding; inhibition, % at 9 µM; 0.078% of 340,000 active;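 active = highest replicate inhibition at or above 60% at 9 µM, even if other replicates fall short; inactive = all replicates below 60% inhibition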;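 also: 0% = neutral control wells and 100% = 4 µM acridine orange control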
E coli Lon inh = inhibitors of E. coli Lon protease, primary screen, biochemical, fluorescence polarization; purified E. coli Lon protease; inhibition, % at 7.94 µM; 0.42% of 360,000 active; P0A9M0; in the data active = inhibition above about 13%, passing the limit was not always enough;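 also: 0% = enzyme with probe and DMSO and 100% = no enzyme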
LANA-H2B inh = blockers of LANA interaction with H2A/H2B – biochemical, FP readout, HTS, primary screen. cell-free LANA-H2A/H2B peptide, fluorescence polarization. inhibition, % (test concentration not listed). 0.6% of 320,000 active. AID 2629, 2010; in the data active = inhibition mostly above about 10%, no sharp cut-off; inactive = mostly below about 6.7%
EBV gp42 block = Epstein-Barr virus gp42 inhibitors, primary screen, biochemical, uHTS, fluorescence polarization; 0.42% of 220,000 active; Fluorescence polarization binding assay, mP read-out; Glycoprotein 42 (Epstein-Barr virus (strain AG876)), Q1HVG2; inhibition, % (tested at 21.74 µM); in the data active = inhibition above about 50%
GLD-1 TGE inh = GLD-1/TGE RNA complex disruptors, primary screen, biochemical, fluorescence polarization | AID 2280, 2010 | purified GLD-1 + fluorescein TGE RNA | inhibition, % at 5.96 µM | 0.44% of 320,000 active;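 active = percent inhibition above a per-plate cutoff, the plate mean of test compounds plus 3 SD, cut at about 30% in these data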;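 also: 0% = DMSO wells with GLD-1 and probe and 100% = wells lacking GLD-1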
Keap1 Nrf2 FP = Keap1-Nrf2 protein-protein interaction inhibitors, primary screen, biochemical, fluorescence polarization, single point. Kelch-like ECH-associated protein 1 (Homo sapiens), Q14145. Keap1 Kelch-Nrf2 peptide fluorescence polarization, 1536-well. inhibition, % at 9.4 µM. 0.15% of 340,000 active; in the data active = inhibition above about 12%;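 also: human Keap1 Kelch domain with fluorescein labeled Nrf2 9mer peptide probe; 0% = neutral control wells and 100% = peptide positive control; higher means more block of Keap1 binding to Nrf2 peptide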
Target sequence (Q14145 whole entry, looked up, the tested form may be a part): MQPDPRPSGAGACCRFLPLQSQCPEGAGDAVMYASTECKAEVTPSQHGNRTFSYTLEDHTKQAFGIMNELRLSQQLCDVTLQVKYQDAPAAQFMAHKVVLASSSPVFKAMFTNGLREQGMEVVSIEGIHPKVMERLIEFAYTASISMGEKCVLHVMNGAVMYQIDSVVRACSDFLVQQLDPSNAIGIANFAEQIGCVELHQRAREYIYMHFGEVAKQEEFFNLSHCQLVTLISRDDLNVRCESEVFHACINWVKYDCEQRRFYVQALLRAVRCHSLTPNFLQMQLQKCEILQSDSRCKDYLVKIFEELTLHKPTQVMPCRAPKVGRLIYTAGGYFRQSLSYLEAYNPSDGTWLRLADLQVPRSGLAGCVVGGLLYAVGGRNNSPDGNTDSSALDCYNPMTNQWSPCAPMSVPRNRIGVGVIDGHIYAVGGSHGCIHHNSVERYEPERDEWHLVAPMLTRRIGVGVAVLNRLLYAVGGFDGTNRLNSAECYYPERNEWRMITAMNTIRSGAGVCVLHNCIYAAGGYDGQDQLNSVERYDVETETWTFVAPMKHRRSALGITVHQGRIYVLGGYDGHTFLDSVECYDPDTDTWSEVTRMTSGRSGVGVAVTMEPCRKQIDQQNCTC
* hit, by the source's call; i = inactive; ? = inconclusive; / = no result shown; + = active, no number; ! = repeats disagree. Compounds with a hit are over-represented: about 1.5% of the library has one in this group of screens.

SMILES	LANA DNA inh	E coli Lon inh	LANA-H2B inh	EBV gp42 block	GLD-1 TGE inh	Keap1 Nrf2 FP
COc1ccc(OCCNc2cc(N3CCCCC3)ccc2[N+](=O)[O-])cc1	1	7	0	-17	8	0
OC(c1ccccc1)c1ncc(-c2cccc(C(F)(F)F)c2)[nH]1 (stereo unspecified)	/	-2	/	/	/	/
Cn1c(/N=C/c2c(O)ccc3ccccc23)nc2ccccc21	0	3	10	157*	5	-1
COc1cccc(-n2c(N)c(C#N)c3ccc([N+](=O)[O-])cc3c2=O)c1	/	/	-5	11	2	/
CC1=C(C(=O)N2CCCCCC2)CC(CC(=O)NCCc2ccccn2)C(=O)N1CCC1=CCCCC1 (stereo unspecified)	/	4	/	/	/	/
Cc1c(CNC2CCCC2)c(C(=O)O)c(C)n1Cc1ccccc1	0	-15	-1	-10	2	1
CCOC(=O)c1ccc(N=c2scc(C)n2CC)cc1	0	-1	43*	-3	4	-2
O=[N+]([O-])c1ccc(-c2ccc(C=Nc3cccc4ccccc34)o2)cc1	-2	-2	0	-16	25	3
COCCn1c(SCC(=O)N2CCc3ccccc32)nc2c(c1=O)SC(C)C2 (stereo unspecified)	0	-5	8.1*	-6	0	-6
O=C(CNC(=O)C1CCCCC1)OCn1nnc2ccccc2c1=O	0	-6	15*	-1	6	3
CC(C)c1cc(Nc2cccc(O)c2)cc(C(C)C)c1O	/	/	1	/	148*	/
O=C(COC(=O)c1cncc(Br)c1)NC12CC3CC(CC(C3)C1)C2	/	-24	20*	/	3	/
Cn1cc(-c2csc(C(C)(O)c3cccnc3)n2)cn1 (stereo unspecified)	/	1	/	/	/	/
NNC(=O)CCc1nc2ccc(O)cc2[nH]1	0	-3	13*	-5	-7	-2
CC(C)Cc1ccc(CN2CCCC(NC(=O)c3ccoc3)C2)cc1 (stereo unspecified)	-2	-3	3	/	8	-4
OC(C#CCN1CCCC1)(c1ccccc1)c1cccnc1 (stereo unspecified)	0	8	27*	-18	0	1
COc1ccc(-c2cc(C(=O)N3CC4(C)CC3CC(C)(C)C4)no2)cc1OC (stereo unspecified)	-1	-6	55*	6	6	-6
Oc1ccc(/C=N/NC(=S)Nc2cccnc2)c(O)c1	4	-67	-1	-2	-3	3
COCCNC(=O)c1cccc(OC2CCN(Cc3ccc(F)cc3OC)CC2)c1	-1	-7	3	/	8	1
COC(=O)c1cccc(N2C(=O)C[C@](Sc3ccc(C)cc3)(C(=O)OC)[C@H]2c2ccccc2)c1	/	-3	/	/	/	/
Cc1cc2c(Nc3ccc(C(=O)O)cc3)ncnc2s1	-1	0	-2	/	2	-3
O=C1NC(=O)C2(N1)c1ccccc1-c1ccccc12	-1	-4	/	/	/	0
O=C(CCN1CCCCO1)N1CCCC(N2CCN(c3ccc(F)cc3)CC2)C1 (stereo unspecified)	-1	1	13*	/	-9	1
CC(=O)Nc1cc(-c2cccc(F)c2)cn2c(-c3ccc(F)cc3)cnc12	/	-15	/	/	/	/
Cc1[nH]nc(SCC(=O)NCCc2ccccc2)c1[N+](=O)[O-]	0	2	12*	-10	7	-2
SMILES	LANA DNA inh	E coli Lon inh	LANA-H2B inh	EBV gp42 block	GLD-1 TGE inh	Keap1 Nrf2 FP
COC(=O)C1=C(C)NC(C)=C(C(=O)OC)C1C1CC=CCC1 (stereo unspecified)	-1	-7	8.1*	-13	-1	2
CC(=O)c1c(C)[nH]c(C(=O)OCc2ccccc2)c1C	9	-2	6	-11	5	-3
O=C(CSc1nnc(Cc2cc(=O)[nH]c(=O)[nH]2)n1-c1ccc(Cl)cc1)NCC1CCCO1 (stereo unspecified)	5	22*	1	8	7	?
O=C(C1=C(O)C(=O)N(CCCN2CCOCC2)C1c1ccccn1)c1cc2ccccc2o1 (stereo unspecified)	-2	-5	28*	-11	-3	-4
Cc1onc(-c2c(F)cccc2Cl)c1C(=O)OCC(=O)c1c[nH]c2ccccc12	2	0	29*	-13	6	-4
O=C(CSc1ccccc1)NCC(c1ccco1)N1CCCCC1 (stereo unspecified)	0	2	28*	/	3	-7
O=C(O)c1ccccc1C(=O)NCc1ccccc1	-1	-3	0	-10	2	-5
CCOc1ccc2nc(SCC(=O)N3c4ccccc4Sc4ccccc43)c(C#N)cc2c1	2	-23	1	-48	48*	-4
Cc1nn(Cc2ccc(F)cc2)c(C)c1NC(=O)c1cc(-c2ccco2)on1	-2	-8	13*	-14	-19	1
O=c1cc2oc3cc(O)c(O)cc3c(-c3ccccc3O)c-2cc1O	146*	92*	/	150*	/	49*
Cc1nc(SCC(=O)Nc2c(C)n(C)n(-c3ccccc3)c2=O)[nH]c(=O)c1C	-1	-12	-3	/	1	2
O=C(N/N=C/c1ccc(O)c(O)c1O)/C(=C/c1ccc([N+](=O)[O-])cc1)NC(=O)c1ccccc1	0	27*	1	12	5	-5
CN(C)C1(CNC(=O)C2CCN(S(=O)(=O)c3cc(Cl)ccc3Cl)CC2)CCCCC1	/	-4	2	/	-7	-1
CCCCCCCCCCCCCCCC[n+]1ccc(/C=N/O)cc1	-3	-3	13*	-4	-5	-4
COc1ccc(NC(=O)c2ccc(Cl)c(NC(=O)c3ccncc3)c2)cc1	/	/	3	-6	2	/
COc1ccc(/C=N/Nc2cc(=O)n(C)c(=O)n2C)cc1OC	4	1	5	-2	1	2
COc1ccc(/C=C/C(=O)Nc2cc(S(=O)(=O)N3CCOCC3)ccc2C)cc1OC	0	0	+	-17	11	-3
O=C(OCc1ccccc1)N1C=CCC[C@@H]1c1c(Cl)cccc1Br	/	5	/	/	/	/
COc1ccccc1NC(=O)c1ccc(NC(=O)COC(=O)C2CC2C)cc1 (stereo unspecified)	-1	3	19*	19	12	-1
Brc1cccc(-c2n[nH]c(-c3ccccc3)n2)c1	0	0	17*	-14	4	-1
O=C(N/N=C/c1ccccn1)c1cccc(S(=O)(=O)N2CCCC2)c1	-1	-3	2	2	-9	-3
CC(C)N(Cc1nccn1C)C(=O)CC1C(=O)NCCN1Cc1ccccc1C(F)(F)F (stereo unspecified)	3	5	13*	-7	6	1

Assay outcomes deposited in PubChem BioAssay by several laboratories.
